The source of these data is PubChem BioAssay.

Molecules are shown by their SMILES. Activity calls are given as the source filed them.

Assay [1] deals with Human papillomavirus type 1a protein E7 (residues 44-93). The assay is described as follows: HPV1a E7 fragment binders on microarrays, primary screen, biochemical, small-molecule microarray, residues 44-93, 635 nm fluorescence (AID 1108).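 Further: E7 fragment applied at 1 µg/mL in TBST for 1 h at 4 C; score combines spot fluorescence with its signal to noise ratio.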 The note with it: small-molecule microarray binding, fluorescence 635 nm; higher = more signal.
Assay [2] is described as follows: modulators of HCV replicon luciferase signal, primary screen, HCV replication inhibitor project, Huh7 cells, luciferase reporter (AID 1109).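 Further: huh7 hepatoma cells harbouring a luciferase neomycin HCV replicon reporter; luciferase luminescence as measure of HCV replicon replication; test concentration not given here.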 Conditions: 48 h, higher = more signal. Background: In antiviral work, replicon cells carry a viral genome segment that copies itself.
Assay [3] deals with Left-right determination factor 2 (Homo sapiens) (UniProt O00292). The assay is described as follows: LEFTY2 binders on small-molecule microarrays, primary screen, biochemical, small-molecule microarray, 635 nm fluorescence scan (AID 1110). The note with it: LEFTY2 binding, higher = more signal.
Chain of Left-right determination factor 2 (Homo sapiens) (O00292 whole entry, looked up): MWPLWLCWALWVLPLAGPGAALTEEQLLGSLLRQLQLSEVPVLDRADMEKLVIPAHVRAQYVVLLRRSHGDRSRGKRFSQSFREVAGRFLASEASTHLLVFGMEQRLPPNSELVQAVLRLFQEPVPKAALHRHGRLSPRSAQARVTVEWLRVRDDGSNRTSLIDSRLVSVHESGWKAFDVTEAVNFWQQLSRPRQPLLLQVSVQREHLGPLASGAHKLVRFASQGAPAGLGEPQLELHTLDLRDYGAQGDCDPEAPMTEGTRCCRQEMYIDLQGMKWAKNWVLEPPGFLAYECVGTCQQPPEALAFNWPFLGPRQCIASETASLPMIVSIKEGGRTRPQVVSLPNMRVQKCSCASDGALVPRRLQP
Assay [4] concerns the target Calmodulin-1 (Homo sapiens) (UniProt P0DP23). The assay is described as follows: CALM1 binders on microarrays, EGTA buffer, profiling panel, biochemical, small-molecule microarray, Cy5-labelled CALM1 (AID 1111).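 Further: labelled calmodulin applied in Tris saline Tween buffer holding calcium plus EGTA and DTT.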 The note with it: Cy5-CALM1 binding fluorescence, higher = more signal.
The target is the same in assay [5]. Kind of assay: calcium-bound CALM1 binders on microarrays, profiling panel, artefact control for SMM control-protein annotation, biochemical, small-molecule microarray, Cy5-labelled CALM1, plus calcium (AID 1112).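 Further: score merges spot fluorescence with signal to noise from triplicate slides.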 Conditions: Cy5-CALM1 binding fluorescence, higher = more signal.
A short description of assay [6]: small-molecule microarray binders of probe aWnt5a, primary screen, biochemical, biotinylated probe, 635/667 nm fluorescence (AID 1113).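 Further: score merges 667 nm fluorescence intensity with signal-to-noise per printed feature.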 Conditions: higher = more signal.
Assay [7] can be described thus: small-molecule microarray binders of probe aShh, primary screen, biochemical, biotinylated probe, 635/667 nm fluorescence (AID 1114).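 Further: probe is biotin-labelled aShh protein from a stem cell growth factor screen; measures binding of labelled protein to compounds printed on the slide; score merges feature fluorescence at 667 nm with signal-to-noise.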 The note with it: higher = more signal.
Assay [8] is described as follows: small-molecule microarray binders of probe aNog, primary screen, biochemical, biotinylated probe, 635/667 nm fluorescence (AID 1115).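 Further: probe is biotinylated aNog protein used at 0.15 µg/mL for 1 h at 4 C; z-score combines 667 nm fluorescence of each spot with its signal to noise.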 The note with it: higher = more signal.
For assay [9], the target named is Torsin-1A-interacting protein 1 (Homo sapiens) (UniProt Q5JTV8). Kind of assay: LAP1 binders from COS7 cell lysate, primary screen, small-molecule microarray, 635/667 nm fluorescence (AID 1116). Conditions: COS7-hLAP1 lysate binding, 635 nm fluorescence, higher = more signal.
Chain of Torsin-1A-interacting protein 1 (Homo sapiens) (Q5JTV8 whole entry, looked up): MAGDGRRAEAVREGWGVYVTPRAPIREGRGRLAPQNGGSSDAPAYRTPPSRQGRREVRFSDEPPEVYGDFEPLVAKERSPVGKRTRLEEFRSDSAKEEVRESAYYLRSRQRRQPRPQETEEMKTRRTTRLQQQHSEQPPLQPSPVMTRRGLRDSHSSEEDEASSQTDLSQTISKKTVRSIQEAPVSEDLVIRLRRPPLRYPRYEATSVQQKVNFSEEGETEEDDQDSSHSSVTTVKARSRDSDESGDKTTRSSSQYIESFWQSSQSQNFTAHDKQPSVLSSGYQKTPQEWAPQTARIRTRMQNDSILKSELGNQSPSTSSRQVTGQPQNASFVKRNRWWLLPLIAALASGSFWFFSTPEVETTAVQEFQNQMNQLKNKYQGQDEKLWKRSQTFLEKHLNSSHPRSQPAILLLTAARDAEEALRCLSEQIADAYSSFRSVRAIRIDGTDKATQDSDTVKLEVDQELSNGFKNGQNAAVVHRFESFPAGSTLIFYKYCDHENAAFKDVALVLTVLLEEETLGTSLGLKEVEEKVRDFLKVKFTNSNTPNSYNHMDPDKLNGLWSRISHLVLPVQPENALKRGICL
Assay [10] concerns the target Alpha-bungarotoxin (Bungarus multicinctus) (UniProt P60615). Kind of assay: alpha-bungarotoxin binders on microarray, profiling panel, artefact control for SMM control protein annotation, biochemical, small-molecule microarray, Alexa647 label, 635/667 nm fluorescence (AID 1117). The note with it: alpha-BTX-A647 binding fluorescence, higher = more signal.
Assay [11] has as its target Albumin (Bos taurus) (UniProt P02769). The assay is described as follows: bovine serum albumin binders on microarray, profiling panel, artefact control for SMM control protein annotation, biochemical, small-molecule microarray, Alexa647 label, 635/667 nm fluorescence (AID 1118).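 Further: score merges 667 nm emission intensity and signal-to-noise per printed compound spot.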 Conditions: BSA-A647 binding, fluorescence 635 nm, higher = more signal.
A short description of assay [12]: small-molecule microarray binders of probe aXIP, primary screen, biochemical, NeuroSMM set, 635/667 nm fluorescence (AID 1119).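 Further: probe is the protein aXip251-270 applied at 1 µg/mL to compound-printed slides; binding of probe to printed compounds measured as 667 nm fluorescence plus signal to noise.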 Conditions: higher = more signal, called active from +8 up or from −8 down.
Assay [13] in a line: small-molecule binders of probe aNOTCH3, primary screen, biochemical, small-molecule microarray, 635/667 nm fluorescence (AID 1120).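 Further: probe is a biotin-tagged antibody raised against NOTCH3 rather than NOTCH3 protein; score merges spot fluorescence near 667 nm with spot signal to noise.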 The note with it: higher = more signal.
The nature of assay [14]: small-molecule binders of probe aNOTCH2, primary screen, biochemical, small-molecule microarray, 635/667 nm fluorescence (AID 1121).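 Further: score merges feature fluorescence read at 667 nm with its signal to noise.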 The note with it: higher = more signal.
For assay [15], the target named is Carbonic anhydrase 2 (Homo sapiens) (UniProt P00918). Kind of assay: CAII small-molecule binders, profiling panel, biochemical, small-molecule microarray, Alexa647-labelled CAII (AID 1122). Conditions: CAII-A647 binding fluorescence, higher = more signal.
Assay [16] is described as follows: COS7 lysate on small-molecule microarray, probe aHis, 635 nm (AID 1123).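 Further: z-score combines 667nm fluorescence intensity with signal-to-noise per printed compound spot.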 Conditions: COS7 cell lysate, fluorescence, higher = more signal.
The nature of assay [17]: compound binding in COS7 lysate, probe aLAP1, primary screen, cell lysate, small-molecule microarray (AID 1124).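 Further: lysate comes from COS7 cells expressing LAP1 and is applied at 0.3 µg/mL; score merges spot fluorescence near 667 nm with signal-to-noise over triplicate slides.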 Conditions: probe aLAP1, fluorescence, higher = more signal.
The subject of assay [18] is Sam68 (KHDRBS1). Kind of assay: Sam68 small-molecule binders, primary screen, biochemical, small-molecule microarray, 635 nm fluorescence (AID 1125).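 Further: score merges 667 nm channel intensity with signal to noise over triplicate slides.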 The note with it: small-molecule microarray binding, higher = more signal.
The subject of assay [19] is Chordin-like protein 2 (CHRDL2). The assay is described as follows: CHRDL2 small-molecule binders, primary screen, biochemical, small-molecule microarray, 635 nm fluorescence (AID 1126).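 Further: printed compound slides probed with Chrdl2 protein at 4 µg/mL for 1 h at 4 C; score merges 667 nm emission intensity with signal to noise over three replicate slides.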 The note with it: small-molecule microarray binding, fluorescence 635 nm; higher = more signal.
Assay [20] concerns the target Concanavalin-A (Canavalia ensiformis) (UniProt P02866). The assay is described as follows: ConA small-molecule binders, primary screen, artefact control for SMM control protein annotation, biochemical, small-molecule microarray, Alexa647 label, 635 nm (AID 1127).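 Further: z combines 667 nm emission intensity with signal-to-noise across three replicate slides.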 The note with it: ConA-A647 binding fluorescence, higher = more signal.

Chain of Albumin (Bos taurus) (P02769 whole entry, looked up): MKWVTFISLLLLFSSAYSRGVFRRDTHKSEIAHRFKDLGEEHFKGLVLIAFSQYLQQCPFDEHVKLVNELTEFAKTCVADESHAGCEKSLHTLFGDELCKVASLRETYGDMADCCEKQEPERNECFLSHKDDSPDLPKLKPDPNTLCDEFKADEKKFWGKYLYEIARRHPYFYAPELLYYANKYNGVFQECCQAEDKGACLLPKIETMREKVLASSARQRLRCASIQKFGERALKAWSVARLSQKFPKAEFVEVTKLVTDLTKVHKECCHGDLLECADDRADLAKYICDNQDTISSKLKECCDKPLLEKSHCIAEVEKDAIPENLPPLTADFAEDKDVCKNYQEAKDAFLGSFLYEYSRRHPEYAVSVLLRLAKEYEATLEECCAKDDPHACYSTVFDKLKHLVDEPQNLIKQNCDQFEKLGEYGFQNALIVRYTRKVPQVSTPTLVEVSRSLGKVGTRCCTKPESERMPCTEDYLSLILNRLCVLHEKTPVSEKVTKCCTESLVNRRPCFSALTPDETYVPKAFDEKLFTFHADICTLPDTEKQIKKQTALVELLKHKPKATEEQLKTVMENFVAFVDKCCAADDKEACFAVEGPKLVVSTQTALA
Chain of Alpha-bungarotoxin (Bungarus multicinctus) (P60615 whole entry, looked up): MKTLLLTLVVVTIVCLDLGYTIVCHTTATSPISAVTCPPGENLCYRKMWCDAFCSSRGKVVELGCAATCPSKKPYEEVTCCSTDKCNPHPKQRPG
Chain of Concanavalin-A (Canavalia ensiformis) (P02866 whole entry, looked up): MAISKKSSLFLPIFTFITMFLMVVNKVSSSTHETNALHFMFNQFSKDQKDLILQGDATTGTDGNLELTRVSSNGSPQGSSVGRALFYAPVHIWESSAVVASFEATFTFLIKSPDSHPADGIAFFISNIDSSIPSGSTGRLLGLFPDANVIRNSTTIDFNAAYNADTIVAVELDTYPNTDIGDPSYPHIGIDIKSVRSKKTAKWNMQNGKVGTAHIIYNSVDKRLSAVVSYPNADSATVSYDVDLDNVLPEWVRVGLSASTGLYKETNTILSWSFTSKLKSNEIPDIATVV

`C=CCOC(=O)[C@@H]1[C@H]2C(=O)O[C@H](c3ccccc3)[C@H](c3ccccc3)N2[C@H](c2ccc(OCCOC(=O)[C@H]3C[C@H]4C(=O)N[C@@H](Cc5ccccc5)C(=O)N4[C@H]3c3ccc(O)cc3)cc2)[C@@]12C(=O)Nc1ccc(I)cc12`: the composite z-score is 1.06 in assay [1]; 0.866 in assay [3]; -0.0584 in [4]; -1.26 in [5]; -0.135 in assay [6]; 0.302 in assay [7]. The composite z-score is 0.116 in assay [8]; 1.03 in assay [9]; 1.66 in assay [10]; -0.893 in assay [11]; 0.0092 in assay [13]; 0.27 in assay [14]. Further, the composite z-score in [15] was determined as 0.554; in [16], 0.931; in assay [17], 1.17; in [18], 1.29; in assay [19], 1.12; in assay [20], 1.16. In addition, in assay [2], the z-score is -2.78. In addition, the composite Z-score in [12] is 1.43 (inactive).
Take `COC(=O)c1nc2oc1CC[C@@H](CO)NC(=O)N(C)Cc1cn(nn1)C[C@H](Cc1ccccc1)NC2=O`: the composite z-score in assay [1] is -0.205; in assay [3], -1.11; in assay [4], -0.423; in assay [5], 0.376; in assay [6], -0.129; in assay [7] it was 0.0639. Also, the composite z-score is 0.582 in assay [8]; 0.481 in assay [9]; 0.981 in assay [10]; 0.775 in [11]; -0.256 in [13]; -0.152 in [14]. Also, the composite z-score in assay [15] was 0.942; in [16], 1.02; in [17], 0.483; in [18], 0.178; in [19] it was 0.376; in assay [20], 0.667. In addition, in assay [2], the z-score was 1.34. Moreover, the composite Z-score in [12] was -0.275 (inactive).
On to `COCCOC(=O)N1C(=O)[C@@]2(c3cc(C#Cc4ccc(OC)cc4)ccc31)[C@H](c1ccc(OCCO)cc1)N1[C@H](c3ccccc3)[C@H](c3ccccc3)OC(=O)[C@H]1[C@@H]2C(=O)N1CCc2cc(OC)c(OC)cc2C1`, for which the composite z-score in assay [1] is 1.22; in assay [3], 0.493; in assay [4], 0.784; in [5], 0.458; in assay [6] it was -0.203; in [7], -0.0824. Also, the composite z-score in assay [8] was -0.0602; in assay [9] it was 0.705; in assay [10], 0.571; in assay [11], -0.536; in assay [13], 0.0194; in [14] it was -0.0907. Moreover, the composite z-score in assay [15] was 0.228; in assay [16], 0.875; in assay [17], 0.556; in assay [18] it was 1.17; in assay [19] it was 0.599; in [20] it was 0.843. In addition, the z-score in assay [2] was -0.603. Further, in assay [12], the composite Z-score was 0.343 (inactive).
Turning to `Cc1ccc(S[C@]2(C(=O)NCCCN(C)C)CC(=O)N(Cc3ccccc3)[C@@H]2c2ccc(CO)cc2)cc1`, the composite z-score in [1] is -0.364; in assay [3], -1.03; in [4], -0.676; in [5], -0.674; in [6], -0.184; in assay [7], -0.145. Also, the composite z-score in assay [8] was 0.604; in assay [9], 1.17; in assay [10] it was 0.75; in assay [11] it was -0.173; in assay [13], -0.279; in assay [14] it was 0.027. For the same compound, the composite z-score was 0.621 in assay [15]; 0.018 in assay [16]; 0.973 in assay [17]; -0.145 in assay [18]; -0.85 in assay [19]; -0.785 in [20]. In assay [2], this compound yielded a z-score of -1.7. For the same compound, the composite Z-score in [12] is -0.72 (inactive).
As to `COc1cc(NN2C(C(O)c3ccccc3)C=CC3C(=O)N(c4ccccc4)C(=O)C32)cc(OC)c1OC` (stereo not given), the composite z-score is 1.49 in assay [1]; 0.265 in assay [3]; 1.36 in assay [4]; -0.356 in assay [5]; 0.216 in assay [6]; 0.302 in assay [7]. The composite z-score in [8] was 0.539; in assay [9], 0.804; in assay [10], 0.585; in [11] it was 0.923; in [13], 0.569; in [14] it was -0.124. Also, the composite z-score is 0.831 in assay [15]; 3.3 in assay [16]; 0.263 in assay [17]; 1.31 in [18]; -0.0912 in assay [19]; 0.919 in [20]. The compound further showed a z-score in assay [2] of -1.28. Moreover, the composite Z-score in assay [12] was 0.153 (inactive).
